A short description of assay [1]: S16 Schwann cell viability assay (CellTiter-Glo assay) (AID 624031).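 Also: cellular ATP luminescence as a viability measure; nearly all actives have a fitted effect of over 70% in size.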 The procedure, abridged: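 Native S16 rat Schwann cells, 500-750 cells/well in DMEM with 10% FBS, dosed with compound after overnight culture and incubated 24h at 37 degree Celsius/5% CO2. Viability by CellTiter-Glo luminescence; % activity normalized to no-cell wells and DMSO-treated cells.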
(In ATP-based viability assays light output follows the ATP content of the culture.)

The next assay concerns 3D7. Briefly: qHTS profiling for inhibitors of Plasmodium falciparum proliferation (AID 504749). Also: nearly all actives have a fitted effect of over 60% in size. Also: potency is read from the fitted curve at half-maximal effect. Particulars: P. falciparum in erythrocytes, SYBR Green DNA, 72 h; series mostly up to 28.7 µM. The procedure, abridged: (§1)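 SYBR Green fluorescence (ex 485 nm, em 535 nm) reports parasite DNA after 72 h compound exposure of infected red cells at 0.3% parasitemia, 2.5% hematocrit; signal normalized to 0.29 uM artemisinin and vehicle wells.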
For orientation: Quantitative high-throughput screening tests each substance at several concentrations.

The test system of a further assay is 7G8. Described as above. Particulars: P. falciparum in erythrocytes, SYBR Green DNA, 72 h; series mostly up to 28.7 µM. The procedure, abridged:
as §1

The subject of the next assay is ATS95. The description is as above. Conditions: P. falciparum in erythrocytes, SYBR Green DNA, 72 h; series mostly up to 28.7 µM. The procedure, abridged:
as §1

A further assay relates to CP191. The description is as above. Particulars: P. falciparum in erythrocytes, SYBR Green DNA, 72 h; series mostly up to 28.7 µM. The procedure, abridged: as §1
A further assay concerns CP215. The assay is described as above. Particulars: P. falciparum in erythrocytes, SYBR Green DNA, 72 h; series mostly up to 28.7 µM. The procedure, abridged:
as §1

The next assay concerns CP260. The description is as above. Particulars: P. falciparum in erythrocytes, SYBR Green DNA, 72 h; series mostly up to 28.7 µM. The procedure, abridged:
as §1

A further assay deals with CP291. The assay is described as above. Particulars: P. falciparum in erythrocytes, SYBR Green DNA, 72 h; series mostly up to 28.7 µM. The procedure, abridged: as §1
The next assay concerns CP335. The description is as above. Particulars: P. falciparum in erythrocytes, SYBR Green DNA, 72 h; series mostly up to 28.7 µM. The procedure, abridged:
as §1

Another assay relates to DIV17. The assay is described as above. Particulars: P. falciparum in erythrocytes, SYBR Green DNA, 72 h; series mostly up to 28.7 µM. The procedure, abridged:
as §1

In the next assay the test system is DIV30. Described as above. Particulars: P. falciparum in erythrocytes, SYBR Green DNA, 72 h; series mostly up to 28.7 µM. The procedure, abridged:
as §1

For the next assay, the system named is P93_24. The assay is described as above. Conditions: P. falciparum in erythrocytes, SYBR Green DNA, 72 h; series mostly up to 28.7 µM. The procedure, abridged: as §1
In another assay the test system is P94_40. The assay is described as above. Particulars: P. falciparum in erythrocytes, SYBR Green DNA, 72 h; series mostly up to 28.7 µM. The procedure, abridged:
as §1

The subject of a further assay is PAD. The description is as above. Conditions: P. falciparum in erythrocytes, SYBR Green DNA, 72 h; series mostly up to 28.7 µM. The procedure, abridged: as §1
In a further assay the test system is PC26. The assay is described as above. Particulars: P. falciparum in erythrocytes, SYBR Green DNA, 72 h; series mostly up to 28.7 µM. The procedure, abridged: as §1
The test system of the next assay is SC27B. Described as above. Particulars: P. falciparum in erythrocytes, SYBR Green DNA, 72 h; series mostly up to 28.7 µM. The procedure, abridged: as §1
For a further assay, the system named is TAB113. Described as above. Conditions: P. falciparum in erythrocytes, SYBR Green DNA, 72 h; series mostly up to 28.7 µM. The procedure, abridged:
as §1

In a further assay the test system is TAB165. The description is as above. Conditions: P. falciparum in erythrocytes, SYBR Green DNA, 72 h; series mostly up to 28.7 µM. The procedure, abridged: as §1
A further assay deals with CP247. The assay is described as above. Particulars: P. falciparum in erythrocytes, SYBR Green DNA, 72 h; series mostly up to 28.7 µM. The procedure, abridged:
as §1

The next assay deals with CP266. Described as above. Particulars: P. falciparum in erythrocytes, SYBR Green DNA, 72 h; series mostly up to 28.7 µM. The procedure, abridged:
as §1

The structures appear in SMILES notation. Records with an inconclusive call do not appear. Activity calls are given as the source filed them. Calls follow the shape of the dose curve; as a rule, active = well fitted curve in the direction sought with a large enough effect; inconclusive = small, poorly fitted or top-dose-only effect, or another doubt; inactive = no such curve, though single readings can be large; an effect the other way counts as inactive or inconclusive.

Consider `COc1ccc2cc1Oc1cc3c(cc1OC)CC[N+](C)(C)C3Cc1ccc(cc1)Oc1c(OC)c(OC)cc3c1C(C2)[N+](C)(C)CC3` (stereo not given), for which the Potency entry (in assay [1]; in the assay with 3D7; in the assay with 7G8; in the assay with ATS95; in the assay on CP191; in the assay on CP215) was “inactive” throughout. Also, the Potency entry in the assay on CP260, with CP291, in the assay with CP335, in the assay with DIV17, in the assay with DIV30 and with P93_24 was “inactive” in each case. Further, the Potency result with P94_40, in the assay with PAD, in the assay on PC26, with SC27B, in the assay on TAB113 and in the assay on TAB165 was “inactive” in each case.

Consider `CC(C)CCCC(C)C1CC(=O)C2=C3CCC4CC(O)CCC4(C)C3CCC21C` (stereo not given), for which the Potency result (in [1]; with ATS95; in the assay on CP191; in the assay with CP215; in the assay on CP247; in the assay with CP266) was “inactive” throughout. Besides, the Potency entry in the assay on CP291, with DIV17, in the assay with DIV30, in the assay on P93_24, in the assay with P94_40 and with PAD was “inactive” each time. Besides, the Potency entry in the assay with PC26, in the assay on SC27B and in the assay with TAB165 was “inactive” throughout.

In the case of `CCC(C)C(N)C(=O)O` (stereo not given), the Potency entry (in [1]; with 3D7; with 7G8; in the assay with ATS95; with CP191; in the assay on CP215) was “inactive” in each case. Besides, the Potency entry with CP247, in the assay with CP260, with CP266, in the assay with CP291, with CP335 and in the assay on DIV17 was “inactive” in each case. In addition, the Potency result in the assay with DIV30, in the assay on P93_24, in the assay on P94_40, in the assay on PAD, in the assay with PC26 and in the assay with SC27B was “inactive” throughout. For the same compound, the Potency entry in the assay with TAB113 and in the assay on TAB165 was “inactive” throughout.

With `CC1=C(C/C=C(\C)CCCC(C)CCCC(C)CCCC(C)C)C(=O)c2ccccc2C1=O` (stereo not given), the Potency result (in [1]; with CP215; with CP247; in the assay with CP266; in the assay with DIV17; in the assay with DIV30) was “inactive” each time. The Potency entry in the assay with PC26 is “inactive”. For the same compound, the Potency is 8.91 µM (active) with 3D7; 8.91 µM (active) with 7G8; 12 µM (active) in the assay with CP335; 4.47 µM (active) in the assay with P94_40; 7.94 µM (active) in the assay with PAD; 8.91 µM (active) with TAB113.

`Cc1cnc(NC(=O)C2C(=O)c3ccccc3S(=O)(=O)N2C)s1` (stereo not given): the Potency entry (in assay [1]; in the assay with 3D7; with ATS95; in the assay with CP191; in the assay on CP215; with CP247) was “inactive” throughout. Moreover, the Potency entry with CP260, with CP291, in the assay with CP335, in the assay with DIV17, in the assay with DIV30 and in the assay on P93_24 was “inactive” each time. Besides, the Potency result in the assay on P94_40, in the assay on PAD, in the assay with PC26, in the assay with SC27B and in the assay on TAB113 was “inactive” in each case.

With `COc1ccc(C(=O)/C(Br)=C/C(=O)O)cc1`, the Potency result (in assay [1]; with CP247; in the assay with CP260; in the assay on CP266; with CP291; with P93_24) was “inactive” each time. Moreover, the Potency result in the assay on P94_40, with PAD and in the assay on PC26 was “inactive” in each case. Further, the Potency in the assay on 7G8 was 10 µM (active).

On to `C=C1/C(=C\C=C2/CCC[C@]3(C)[C@@H]([C@H](C)/C=C/[C@@H](O)C4CC4)CC[C@@H]23)C[C@@H](O)C[C@@H]1O`, for which the Potency result (in assay [1]; in the assay on 3D7; with ATS95; with CP191; in the assay on CP215; in the assay on CP247) was “inactive” throughout. Further, the Potency result with CP266, in the assay with CP335, in the assay with DIV17, with DIV30, in the assay on PAD and with PC26 was “inactive” each time. The Potency entry with SC27B and in the assay with TAB113 was “inactive” in each case.

`CC1OC(OC2C(O)CC(OC3C(O)CC(OC4CCC5(C)C(CCC6C5CCC5(C)C(C7=CC(=O)OC7)CCC65O)C4)OC3C)OC2C)CC(O)C1O` (stereo not given): the Potency result (in [1]; in the assay on CP191; in the assay with CP215; in the assay on CP247; with CP260; in the assay on CP266) was “inactive” each time. For the same compound, the Potency entry in the assay on CP291, with DIV30, in the assay with P93_24, in the assay with P94_40, with PAD and in the assay on SC27B was “inactive” each time. Moreover, the Potency entry in the assay with TAB113 and in the assay on TAB165 was “inactive” in each case. The Potency in the assay with 7G8 was 12.6 µM (active).

With `C[C@]12CC[C@@H]3c4ccc(O)cc4CC[C@H]3[C@@H]1CCC2OC(=O)CCC1CCCC1` (stereo not given in full), in the assay with 7G8, the Potency was 10 µM (active). The Potency result with ATS95, in the assay with CP191, in the assay with CP215, with CP247, in the assay on CP260 and with CP266 was “inactive” in each case. For the same compound, the Potency entry with CP291, in the assay with DIV17, in the assay with DIV30, in the assay with P94_40, in the assay on PC26 and in the assay on SC27B was “inactive” in each case. The Potency entry in the assay on TAB113 and with TAB165 was “inactive” each time.

Consider `C[C@H](CN1c2ccccc2Sc2cccnc21)N(C)C`, for which the Potency is 11.2 µM (active) with ATS95; 9.53 µM (active) in the assay with CP215; 3.98 µM (active) with CP247; 8.91 µM (active) in the assay with CP260; 6.01 µM (active) with CP335; 4.78 µM (active) with DIV17. Moreover, the Potency in the assay on P93_24 was 8.91 µM (active); in the assay on SC27B, 8.91 µM (active); in the assay with TAB113, 12.6 µM (active); in the assay with TAB165 it was 11.2 µM (active).

On to `CC1=C(c2ccc(NN=C(C#N)C#N)cc2)NNC(=O)C1`, for which the Potency entry (in assay [1]; in the assay on 3D7; with ATS95; with CP191; with CP215; with CP266) was “inactive” each time. For the same compound, the Potency entry in the assay on CP291, in the assay on CP335, in the assay on DIV30, in the assay on P93_24, with P94_40 and with PAD was “inactive” throughout. In addition, the Potency entry with PC26, with SC27B and with TAB165 was “inactive” throughout.

For the compound `CC(C)(C)NC[C@H](O)CSc1nc(-c2ccc(C(N)=O)s2)cs1`, the Potency result (in assay [1]; with 3D7; in the assay with ATS95; in the assay with CP191; with CP215; with CP247) was “inactive” in each case. Further, the Potency entry in the assay with CP266, in the assay with CP291, in the assay on CP335, in the assay on DIV30, in the assay with P93_24 and with P94_40 was “inactive” in each case. Further, the Potency entry in the assay on PAD, with PC26, in the assay on SC27B and in the assay with TAB165 was “inactive” each time.

Consider `C#C[C@]1(O)CC[C@H]2[C@H]3[C@H](CC[C@@]21C)C1=C(CC(=O)CC1)C[C@@H]3C`, for which the Potency entry in the assay with 3D7, with ATS95, with CP191, in the assay with CP215, with CP260 and in the assay on CP266 was “inactive” in each case. For the same compound, the Potency entry in the assay on CP291, in the assay on CP335, in the assay with P93_24, with P94_40, with PAD and in the assay with PC26 was “inactive” in each case. Further, the Potency result in the assay on SC27B, in the assay on TAB113 and in the assay on TAB165 was “inactive” each time.

As to `C/C=C1/NN(CCCN2CCN(c3cccc(Cl)c3)CC2)C(=O)N1CCOc1ccccc1`, the Potency result (in [1]; with 3D7; with ATS95; in the assay with CP215; with CP247; in the assay with CP260) was “inactive” in each case. Also, the Potency entry in the assay on CP266, in the assay on P93_24, in the assay on P94_40, with PAD, in the assay on SC27B and with TAB113 was “inactive” in each case.

Values taken from PubChem BioAssay (NCATS).
